Test [1] in a line: Nuclear factor erythroid 2-related factor 2/antioxidant responsive element (Nrf2/ARE) small molecule agonists: qHTS cell viability counter screen in human keratinocytes (AID 1919968; active means well fitted curve in the direction sought with a large enough effect in the repeat runs; an effect the other way counts as inactive or inconclusive; further: nearly all actives have a fitted effect of over 55% in size; further: potency means the concentration at half of the fitted maximal effect). Put shortly:
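Fluorescence read-out from CellTiter-Fluor after 1 h at 37 C. Wells held HaCaT-derived ARE-luciferase reporter cells (1,500/well) treated 23 h with DMSO-dissolved compounds. Run in the same wells as the luciferase agonist read.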

A short description of test [2]: Nuclear factor erythroid 2-related factor 2/antioxidant responsive element (Nrf2/ARE) small molecule agonists: luciferase reporter gene qHTS assay in human keratinocytes (AID 1919969). Further: nearly all actives have a fitted effect of over 35% in size.
In test [3] the target is Gonadotropin-releasing hormone receptor (Homo sapiens) (UniProt P30968). Put plainly: Human gonadotropin-releasing hormone receptor (GnRHR) small molecule agonists, calcium flux assay in GnRHR-HEK293 cells (AID 1920063). Further: nearly all actives have a fitted effect of over 35% in size. The procedure, abridged:
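Calcium-dye fluorescence, Ex/Em=480/540, recorded every 1 sec over 3 min after compound addition to GnRHR-HEK293 cells. Cells had been seeded 18 hours earlier and dye-loaded for 1 hour at 37 C. Fifteen concentrations, triplicates.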
On the technique in general: Calcium flux is commonly read through the fluorescence of an indicator in the cells.

For test [4], the target named is KiSS-1 receptor (Homo sapiens) (UniProt Q969F8). Put plainly: Human kisspeptin (KISS1R) small molecule agonists, calcium flux assay in KISS1R-HEK293 cells (AID 1920064; active means well fitted curve in the direction sought with a large enough effect in the repeat runs; an effect the other way counts as inactive or inconclusive). The procedure, abridged: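 Calcium flux read-out: kinetic fluorescence at Ex/Em=480/540, 1 s intervals over 3 min, after pin-tool compound addition to dye-loaded KISS1R-HEK293 cells. Fifteen concentrations, triplicates.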

The nature of test [5]: G protein-coupled receptor (GPCR) small molecule agonists, calcium flux assay: HEK293 wild type cell line counter screen (AID 1920065). The procedure, abridged: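 Agonist mode; 18 h seeding at 37 C, 1 h dye load at 37 C; compounds pinned from DMSO, ATP as positive control; kinetic fluorescence 480/540 nm, 3 min, 1 s reads; 15 concentrations, triplicate.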
Test [6] in a line: p53 small molecule agonists, cell-based qHTS assay with human liver microsomes (AID 1963577). Put shortly:
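Compounds act here after metabolic activation: human liver microsomes and NADPH, both at 0.5 mg/mL final, were co-added to p53RE-bla cells. Incubation ran 16 h at 37 C, followed by LiveBLAzer detection.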

Test [7] is described as follows: p53 small molecule agonists, cell-based qHTS assay with rat liver microsomes (AID 1963578). The procedure, abridged: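 Read-out is beta-lactamase reporter fluorescence (LiveBLAzer, 2 h, room temperature, dark) in p53RE-bla cells treated 16 h at 37 C with compound, rat liver microsomes and NADPH, both 0.5 mg/mL final.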
In general terms: In qHTS, concentration-response curves come from the screen itself.

A short description of test [8]: p53 small molecule agonists, cell-based qHTS assay with human liver microsomes: qHTS cell viability counter screen (AID 1963579). Further: nearly all actives have a fitted effect of over 45% in size. Put shortly:
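Cells carrying the p53 response-element beta-lactamase reporter are treated for 16 h at 37 C with test compounds in the presence of human liver microsomes and NADPH (both 0.5 mg/mL final); ATP-based CellTiter-Glo luminescence then reports viability.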

Test [9] in a line: p53 small molecule agonists, cell-based qHTS assay with rat liver microsomes: qHTS cell viability counter screen (AID 1963580). Further: nearly all actives have a fitted effect of over 45% in size. Put shortly:
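Luminescent ATP readout (CellTiter-Glo, 30 min at room temperature) reports viability of p53RE-bla HCT-116 cells after 16 h at 37 C with test compounds under metabolic activation by rat liver microsomes and NADPH at 0.5 mg/mL final each.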

A short description of test [10]: p53 small molecule agonists, cell-based qHTS assay: qHTS cell viability counter screen (AID 1963581). Further: nearly all actives have a fitted effect of over 45% in size. The procedure, abridged:
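Cytotoxicity read-out: ATP-based luminescence (CellTiter-Glo, 30 min RT) measured in the same wells as the p53 reporter assay, HCT-116 p53RE-bla cells, 16 h compound exposure at 37 C.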

Test [11] in a line: p53 small molecule agonists, cell-based qHTS assay (AID 1963582; active means well fitted activation curve with a large enough effect in the signal ratio in the repeat runs, not every such curve was filed as active; the % refers to the signal ratio; further: potency means the concentration at half of the fitted maximal effect). Put shortly: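 Fluorescence intensity read-out of a beta-lactamase reporter under a p53 response element. Cells were exposed to DMSO-dissolved compounds for 16 h at 37 C, then developed with FRET substrate for 2 h at RT.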
Test [12] concerns the target 5-hydroxytryptamine receptor 2A (Homo sapiens) (UniProt P28223). Put plainly: 5-hydroxytryptamine receptor 2A (HTR2A) small molecule agonists, cell-based qHTS assay (AID 1963587). Further: nearly all actives have a fitted effect of over 30% in size. The procedure, abridged: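 HTR2A-CHO cells, plated 18 h at 37 C/5% CO2, dye-loaded 1 h at 37 C; compounds in DMSO added by pin tool (agonist mode). Intracellular calcium flux read as kinetic fluorescence on FDSS over 2 min at 1 s intervals.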

Test [13] has as its target Muscarinic acetylcholine receptor M1 (Homo sapiens) (UniProt P11229). Put plainly: Cholinergic receptor muscarinic 1 (CHRM1) small molecule antagonists, cell-based qHTS assay (AID 1963588). Further: nearly all actives have a fitted effect of over 40% in size. Put shortly:
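Compounds were tested at 15 concentrations in three independent runs. Dye-loaded CHRM1-CHO cells were exposed 5 min at room temperature before stimulation by acetylcholine added at 50nM. Intracellular calcium was read kinetically on FDSS for 3 min.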

Test [14] has the same target. Put plainly: Cholinergic receptor muscarinic 1 (CHRM1) small molecule agonists, cell-based qHTS assay (AID 1963589). Further: nearly all actives have a fitted effect of over 35% in size. The procedure, abridged:
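Calcium flux read-out: kinetic fluorescence at 1 sec intervals after pin-tool compound addition to dye-loaded CHRM1-CHO cells (human M1). Agonist mode; 15 concentrations tested in triplicate independent runs.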

The nature of test [15]: cAMP Responsive Elements (CRE) small molecule agonists, cell-based qHTS assay (AID 1963590). The procedure, abridged: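 Beta-lactamase reporter readout: LiveBLAzer B/G FRET substrate, 2 h at room temperature, added after 3 h compound treatment of CRE-bla HEK 293T cells at 37 C/5% CO2.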
A short description of test [16]: cAMP Responsive Elements (CRE) small molecule antagonists, cell-based qHTS assay (AID 1963591; active means well fitted inhibition curve with a large enough effect in the signal ratio in the repeat runs, not every such curve was filed as active; the % refers to the signal ratio). Put shortly:
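HEK293T CRE-bla; 18 h preincubation; compound pin-transfer; NKH477 0.25 uM final, 3 h, 37 C; LiveBLAzer FRET substrate 2 h RT.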

For test [17], the target named is Beta-2 adrenergic receptor (Homo sapiens) (UniProt P07550). Put plainly: Adrenergic beta2 receptor (ADRB2) small molecule antagonists, cell-based qHTS assay (AID 1963592). Further: nearly all actives have a fitted effect of over 50% in size. Further: potency means the concentration at half of the fitted maximal effect. The procedure, abridged: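 Assay format: CHO-ADRB2 cells, 18-20hr seeding at 37C/5% CO2, then compound plus 1nM isoproterenol agonist mix for 0.5hr RT. Homogeneous time-resolved fluorescence cAMP detection after 1hr, expressed as 665/615 nm ratio.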

In test [18] the target is D(2) dopamine receptor (Homo sapiens) (UniProt P14416). Put plainly: Dopamine D2 receptor (DRD2) small molecule agonists, cell-based qHTS assay (AID 1963594). Further: nearly all actives have a fitted effect of over 35% in size. Put shortly:
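HEK293 cells stably expressing DRD2 were cultured 24 h at 37 C, then given Ro20-1724 (0.1 mM final) and compounds for 10 min at room temperature. NKH477 (200nM) was then added for 30 min. cAMP was read by HTRF.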

Test [19] has the same target. Put plainly: Dopamine D2 receptor (DRD2) small molecule antagonists, cell-based qHTS assay (AID 1963595; active means well fitted inhibition curve with a large enough effect in the signal ratio in the repeat runs, with a control signal flat; the % refers to the signal ratio). The procedure, abridged:
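Stable D2 receptor HEK293 line, 24 h after seeding. Compound preincubated 10 min, then quinpirole (12 nM) with forskolin analogue NKH477 (200 nM), 30 min, room temperature. Detection by time-resolved FRET of cAMP.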

For test [20], the target named is 5-hydroxytryptamine receptor 2A (Homo sapiens) (UniProt P28223). Put plainly: 5-hydroxytryptamine receptor 2A (HTR2A) small molecule antagonists, cell-based qHTS assay (AID 1963586). Further: nearly all actives have a fitted effect of over 45% in size. Further: potency means the concentration at half of the fitted maximal effect. The procedure, abridged: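 CHO cells stably expressing human HTR2A were plated for 18 h at 37 C, then loaded with calcium dye for 1 h. Compounds were preincubated 5 min at room temperature before DOI (4 nM solution) was added. Kinetic fluorescence was read for 3 min.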

Structures are written as SMILES. Inconclusive results are not listed. Activity calls are given as the source filed them. Unless noted, the call rests on the fitted dose curve.

The record followed here is PubChem BioAssay (Tox21).

Sequence of Beta-2 adrenergic receptor (Homo sapiens) (P07550 whole entry, looked up): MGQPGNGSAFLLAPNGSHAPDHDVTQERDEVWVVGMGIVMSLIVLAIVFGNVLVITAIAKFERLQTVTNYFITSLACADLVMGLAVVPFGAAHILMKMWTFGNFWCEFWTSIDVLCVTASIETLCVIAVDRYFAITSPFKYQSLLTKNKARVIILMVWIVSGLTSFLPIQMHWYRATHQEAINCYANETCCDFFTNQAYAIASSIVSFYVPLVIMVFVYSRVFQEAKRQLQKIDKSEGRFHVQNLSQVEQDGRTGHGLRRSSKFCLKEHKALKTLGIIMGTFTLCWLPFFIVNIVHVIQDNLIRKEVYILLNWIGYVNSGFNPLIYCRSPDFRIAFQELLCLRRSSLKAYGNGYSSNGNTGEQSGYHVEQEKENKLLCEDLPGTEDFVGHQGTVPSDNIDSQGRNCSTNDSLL
Sequence of KiSS-1 receptor (Homo sapiens) (Q969F8 whole entry, looked up): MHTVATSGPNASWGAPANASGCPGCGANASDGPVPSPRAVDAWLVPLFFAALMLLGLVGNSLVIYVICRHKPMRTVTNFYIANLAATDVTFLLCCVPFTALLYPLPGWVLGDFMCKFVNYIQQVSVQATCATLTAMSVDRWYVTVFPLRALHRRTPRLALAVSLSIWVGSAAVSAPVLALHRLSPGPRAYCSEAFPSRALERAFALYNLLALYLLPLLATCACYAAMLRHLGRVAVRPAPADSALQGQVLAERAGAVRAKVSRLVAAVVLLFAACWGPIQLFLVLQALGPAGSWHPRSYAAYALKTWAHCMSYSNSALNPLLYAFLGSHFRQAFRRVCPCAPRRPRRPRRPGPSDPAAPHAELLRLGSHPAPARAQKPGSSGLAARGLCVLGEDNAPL
Sequence of Gonadotropin-releasing hormone receptor (Homo sapiens) (P30968 whole entry, looked up): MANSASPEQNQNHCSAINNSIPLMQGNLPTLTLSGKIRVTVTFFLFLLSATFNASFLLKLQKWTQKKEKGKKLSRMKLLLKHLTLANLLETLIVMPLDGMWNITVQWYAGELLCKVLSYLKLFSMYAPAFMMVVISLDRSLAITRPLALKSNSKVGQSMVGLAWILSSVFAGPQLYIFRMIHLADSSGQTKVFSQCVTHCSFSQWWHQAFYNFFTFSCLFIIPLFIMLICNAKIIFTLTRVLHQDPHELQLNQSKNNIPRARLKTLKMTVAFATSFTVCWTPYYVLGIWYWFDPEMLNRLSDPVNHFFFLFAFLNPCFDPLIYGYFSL
Sequence of Muscarinic acetylcholine receptor M1 (Homo sapiens) (P11229 whole entry, looked up): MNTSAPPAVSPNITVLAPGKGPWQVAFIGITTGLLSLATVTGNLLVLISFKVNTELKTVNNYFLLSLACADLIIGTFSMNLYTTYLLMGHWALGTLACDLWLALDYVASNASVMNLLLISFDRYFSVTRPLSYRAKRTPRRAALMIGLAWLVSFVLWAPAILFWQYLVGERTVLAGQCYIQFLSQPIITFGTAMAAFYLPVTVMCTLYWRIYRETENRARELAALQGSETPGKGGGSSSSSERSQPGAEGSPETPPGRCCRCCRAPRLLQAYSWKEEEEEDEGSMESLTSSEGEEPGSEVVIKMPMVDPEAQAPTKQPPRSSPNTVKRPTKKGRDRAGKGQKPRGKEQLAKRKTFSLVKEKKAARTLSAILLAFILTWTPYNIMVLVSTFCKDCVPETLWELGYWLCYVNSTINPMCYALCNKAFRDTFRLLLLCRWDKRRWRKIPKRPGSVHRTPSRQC
Sequence of 5-hydroxytryptamine receptor 2A (Homo sapiens) (P28223 whole entry, looked up): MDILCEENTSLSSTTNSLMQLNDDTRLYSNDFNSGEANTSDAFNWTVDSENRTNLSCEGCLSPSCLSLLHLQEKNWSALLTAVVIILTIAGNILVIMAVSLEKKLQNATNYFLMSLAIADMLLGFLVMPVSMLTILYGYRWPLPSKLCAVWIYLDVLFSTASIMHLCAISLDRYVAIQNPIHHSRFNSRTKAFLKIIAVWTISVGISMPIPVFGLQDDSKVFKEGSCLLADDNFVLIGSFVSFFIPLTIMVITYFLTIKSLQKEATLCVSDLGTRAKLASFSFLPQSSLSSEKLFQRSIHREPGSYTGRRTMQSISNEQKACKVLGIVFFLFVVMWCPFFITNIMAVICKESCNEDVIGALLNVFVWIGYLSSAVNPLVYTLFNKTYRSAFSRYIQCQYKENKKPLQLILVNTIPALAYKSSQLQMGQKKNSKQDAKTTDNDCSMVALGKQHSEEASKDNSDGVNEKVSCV
Sequence of D(2) dopamine receptor (Homo sapiens) (P14416 whole entry, looked up): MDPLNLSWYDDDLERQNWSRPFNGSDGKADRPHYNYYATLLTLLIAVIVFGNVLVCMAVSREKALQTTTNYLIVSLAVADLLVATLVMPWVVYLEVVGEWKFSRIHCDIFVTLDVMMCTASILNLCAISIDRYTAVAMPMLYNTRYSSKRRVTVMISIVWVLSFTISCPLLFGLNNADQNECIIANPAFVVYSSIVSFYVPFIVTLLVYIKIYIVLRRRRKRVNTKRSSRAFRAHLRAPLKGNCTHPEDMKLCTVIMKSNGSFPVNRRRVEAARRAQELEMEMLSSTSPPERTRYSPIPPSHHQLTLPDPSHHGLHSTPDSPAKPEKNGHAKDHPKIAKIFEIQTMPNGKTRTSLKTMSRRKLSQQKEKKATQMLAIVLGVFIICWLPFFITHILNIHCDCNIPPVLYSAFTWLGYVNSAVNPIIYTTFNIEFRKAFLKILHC

As for `CC(Cc1ccccc1)N(C)Cc1ccco1` (stereo not given), the Potency result in test [1], in test [2], in test [3], in test [4], in [5] and in test [6] was “inactive” in each case. The Potency entry in test [7], in [8], in test [9], in test [10], in test [11] and in test [12] was “inactive” each time. The Potency entry in [13], in test [14], in test [15], in test [16], in test [17] and in test [18] was “inactive” throughout. For the same compound, in [19], the Potency result was “inactive”.
As to `CC(C)NCC(O)c1ccc([N+](=O)[O-])cc1` (stereo not given), the Potency result in test [1], in [2], in [3], in [4], in test [5] and in test [6] was “inactive” throughout. The Potency entry in test [7], in test [8], in test [9], in [10], in test [11] and in test [20] was “inactive” throughout. Also, the Potency entry in [12], in test [13], in [14], in test [15], in [16] and in test [19] was “inactive” in each case. In [17], the Potency is 5.96 µM (active).
Turning to `Cc1cc(Cl)ccc1O[C@H](C)C(=O)O`, the Potency entry in test [1], in [2], in test [3], in test [4], in test [5] and in test [6] was “inactive” throughout. The Potency entry in test [7], in test [8], in test [9], in [10], in test [11] and in [20] was “inactive” throughout. In addition, the Potency entry in test [12], in test [13], in test [14], in [16], in test [17] and in test [18] was “inactive” each time. In addition, the Potency entry in [19] was “inactive”.
With `NC(=O)C(Cl)Cl`, the Potency entry in test [1], in test [2], in [3], in [4], in test [5] and in [6] was “inactive” throughout. Also, the Potency entry in test [7], in test [8], in test [9], in test [10], in test [11] and in [12] was “inactive” throughout. Moreover, the Potency entry in test [13], in [14], in test [15], in test [16], in test [17] and in test [18] was “inactive” in each case. For the same compound, the Potency entry in [19] is “inactive”.
With `COc1cc(C=O)cc2c1[C@H](COC(N)=O)[C@]1(OC(C)=O)ON2C[C@H]2[C@@H]1N2C(C)=O`, the Potency in test [1] is 9.69 µM (active); in test [11], 3.63 µM (active). Also, the Potency entry in test [2], in test [3], in test [4], in [5], in [6] and in [7] was “inactive” throughout. Also, the Potency result in test [8], in test [9], in test [10], in test [20], in test [13] and in test [14] was “inactive” each time. In addition, the Potency entry in test [15], in [17], in test [18] and in test [19] was “inactive” throughout.
Take `CN1CCc2cc(Cl)c(O)cc2[C@H]2c3ccccc3CC[C@@H]21`: the Potency result in test [1], in [2], in [3], in [4], in test [5] and in test [6] was “inactive” each time. In addition, the Potency result in [7], in [8], in test [9], in [10], in test [11] and in test [12] was “inactive” throughout. Also, the Potency result in test [13], in test [14], in test [16] and in [18] was “inactive” each time. The Potency in test [20] was 0.0326 µM (active).
With `COc1cnc(OC)n2nc(NS(=O)(=O)c3c(OCC(F)F)cccc3C(F)(F)F)nc12`, the Potency entry in test [1], in test [2], in [3], in test [4], in [5] and in test [6] was “inactive” in each case. For the same compound, the Potency result in [7], in test [8], in [9], in test [10], in test [11] and in test [20] was “inactive” throughout. Also, the Potency result in [12], in [13], in test [14], in test [16], in test [17] and in test [18] was “inactive” in each case. Further, the Potency result in test [19] is “inactive”.
